# Laboratory results reported in PubChem BioAssay AID1159580 (chemical genetic matrix, 2015).
# Among all 5,500 compounds or so, about 2,000 (36%) were called active. About 18% were inconclusive and are not listed. The list shows a part of the results. A number with no mark means an inactive call. No stated cut-off is given here; in the data, active means normalized growth mostly below about 0.91 (no sharp cut-off); inconclusive means no clear call, values can overlap the other calls; inactive means mostly above about 0.92.
# Assay: chemical genetic growth profiling, strain panel (AID 1159580);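 further: tested at 20 µM; growth read once vehicle control cultures reached saturation at 30 °C; 1 = growth at the plate median or of vehicle wells; lower values mean less growth of the strain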
# Details: growth OD
# [1] = S. cerevisiae deletion strains, locus YAL013W, strain DEP1, active compounds read low
# [2] = S. cerevisiae deletion strains, locus YBR229C, strain ROT2, active compounds read low
# [3] = S. cerevisiae deletion strains, locus YDL101C, strain DUN1, active compounds read low
# [4] = S. cerevisiae deletion strains, locus YDR150W, strain NUM1, active compounds read low
# [5] = S. cerevisiae deletion strains, locus YEL061C, strain CIN8, active compounds read low
# [6] = S. cerevisiae deletion strains, locus YGR078C, strain PAC10, active compounds read low
# [7] = S. cerevisiae deletion strains, locus YGR229C, strain SMI1, active compounds read low
# [8] = S. cerevisiae deletion strains, locus YHR030C, strain SLT2, active compounds read low
# [9] = S. cerevisiae deletion strains, locus YHR087W, strain rtc3, active compounds read low
# [10] = S. cerevisiae deletion strains, locus YJL187C, strain SWE1, active compounds read low
# [11] = S. cerevisiae deletion strains, locus YJR043C, strain POL32, active compounds read low
# [12] = S. cerevisiae deletion strains, locus YJR075W, strain HOC1, active compounds read low
# [13] = S. cerevisiae deletion strains, locus YKL190W, strain CNB1, active compounds read low
# [14] = S. cerevisiae deletion strains, locus YLR039C, strain RIC1, active compounds read low
# [15] = S. cerevisiae deletion strains, locus YLR058C, strain SHM2 (second series), active compounds read low
# [16] = S. cerevisiae deletion strains, locus YLR085C, strain ARP6, active compounds read low
# [17] = S. cerevisiae deletion strains, locus YLR262C, strain YPT6, active compounds read low
# [18] = S. cerevisiae deletion strains, locus YML094W, strain GIM5, active compounds read low
# [19] = S. cerevisiae deletion strains, locus YMR219W, strain ESC1, active compounds read low
# [20] = S. cerevisiae deletion strains, locus YMR263W, strain SAP30, active compounds read low
# [21] = S. cerevisiae deletion strains, locus YNL153C, strain GIM3, active compounds read low
# [22] = S. cerevisiae deletion strains, locus YNL298W, strain CLA4 (second series), active compounds read low
# [23] = S. cerevisiae deletion strains, locus YNL322C, strain KRE1, active compounds read low
# [24] = S. cerevisiae deletion strains, locus YNR030W, strain Alg12, active compounds read low
# [25] = S. cerevisiae deletion strains, locus YPL055C, strain LGE1, active compounds read low
# [26] = S. cerevisiae deletion strains, locus YPL241C, strain CIN2, active compounds read low
# [27] = S. cerevisiae deletion strains, locus YPR135W, strain CTF4, active compounds read low
# [28] = S. cerevisiae strains, strain wild type, active compounds read low
# [29] = S. cerevisiae deletion strains, locus YMR307W, strain GAS1, active compounds read low
# [30] = S. cerevisiae deletion strains, locus YNL128W, strain TEP1, active compounds read low
smiles,measurement,setting,value
CC1=C(OS(=O)(=O)c2cc(C)c(Cl)cc2Cl)C(=O)CC1,normalized growth,[1],0.993
same,normalized growth,[2],0.956
same,normalized growth,[3],0.968
same,normalized growth,[4],0.986
same,normalized growth,[5],1
same,normalized growth,[6],0.98
same,normalized growth,[7],0.968
same,normalized growth,[8],0.85
same,normalized growth,[9],0.974
same,normalized growth,[10],0.986
same,normalized growth,[11],0.991
same,normalized growth,[12],0.984
same,normalized growth,[13],0.976
same,normalized growth,[14],0.849
same,normalized growth,[15],0.968
same,normalized growth,[16],0.955
same,normalized growth,[17],0.866
same,normalized growth,[18],1
same,normalized growth,[19],0.985
same,normalized growth,[20],0.977
same,normalized growth,[21],0.971
same,normalized growth,[22],0.914
same,normalized growth,[23],0.97
same,normalized growth,[24],0.968
same,normalized growth,"S. cerevisiae deletion strains, locus YOL006C, strain TOP1, active compounds read low",0.897
same,normalized growth,[25],1.24 [resistant] (active)
same,normalized growth,[26],0.98
same,normalized growth,[27],0.87
COc1ccccc1N1CCN(S(=O)(=O)c2cc(C)c(Cl)cc2C)CC1,normalized growth,[1],0.985
same,normalized growth,[2],0.991
same,normalized growth,[3],0.957
same,normalized growth,[4],0.958
same,normalized growth,[5],0.994
same,normalized growth,[6],0.97
same,normalized growth,[8],1.01
same,normalized growth,[9],0.959
same,normalized growth,[10],0.991
same,normalized growth,[11],1
same,normalized growth,[12],0.989
same,normalized growth,[13],0.987
same,normalized growth,[14],0.981
same,normalized growth,[15],0.988
same,normalized growth,[16],1.01
same,normalized growth,[17],0.976
same,normalized growth,[18],0.958
same,normalized growth,[19],1
same,normalized growth,[20],1
same,normalized growth,[21],0.996
same,normalized growth,[22],0.982
same,normalized growth,[23],0.994
same,normalized growth,[24],0.982
same,normalized growth,[25],0.953
same,normalized growth,[26],1.06
same,normalized growth,[27],0.874
same,normalized growth,[28],0.985
c1ccc2sc(C3(N4CCCCC4)CCCCC3)cc2c1,normalized growth,[1],0.964
same,normalized growth,"S. cerevisiae deletion strains, locus YAL040C, strain CLN3, active compounds read low",1.01
same,normalized growth,"S. cerevisiae deletion strains, locus YCL061C, strain MRC1 (second series), active compounds read low",0.995
same,normalized growth,[4],1
same,normalized growth,"S. cerevisiae deletion strains, locus YDR363W, strain ESC2, active compounds read low",0.937
same,normalized growth,"S. cerevisiae deletion strains, locus YER002W, strain NOP16, active compounds read low",1.01
same,normalized growth,[6],0.983
same,normalized growth,[7],0.93
same,normalized growth,[20],1
same,normalized growth,[29],0.976
same,normalized growth,[30],0.988
same,normalized growth,[21],1.01
same,normalized growth,"S. cerevisiae deletion strains, locus YNL175C, strain NOP13, active compounds read low",1.03
same,normalized growth,"S. cerevisiae deletion strains, locus YNL197C, strain WHI3, active compounds read low",0.986
same,normalized growth,"S. cerevisiae deletion strains, locus YNL224C, strain SQS1, active compounds read low",1
same,normalized growth,"S. cerevisiae deletion strains, locus YOR083W, strain WHI5 (second series), active compounds read low",1.04
same,normalized growth,[25],0.907
COc1cc(/C=C2\NC(=O)NC2=O)ccc1O,normalized growth,[1],1
same,normalized growth,[2],0.965
same,normalized growth,"S. cerevisiae deletion strains, locus YCL061C, strain MRC1, active compounds read low",1
same,normalized growth,[3],0.982
same,normalized growth,[4],0.963
same,normalized growth,[5],0.956
same,normalized growth,[6],0.977
same,normalized growth,[8],0.873
same,normalized growth,[9],1.04
same,normalized growth,[10],0.982
same,normalized growth,[11],0.997
same,normalized growth,[12],0.976
same,normalized growth,[13],0.986
same,normalized growth,[14],0.918
same,normalized growth,[15],0.98
same,normalized growth,[16],0.941
same,normalized growth,[17],0.945
same,normalized growth,[18],0.989
same,normalized growth,[19],0.974
same,normalized growth,[20],0.998
same,normalized growth,[29],1.07
same,normalized growth,[30],0.993
same,normalized growth,[21],0.98
same,normalized growth,[22],0.968
same,normalized growth,[23],0.996
same,normalized growth,[24],1.01
same,normalized growth,[25],0.999
same,normalized growth,[26],0.975
same,normalized growth,[27],0.945
same,normalized growth,[28],0.948
